The whole screen tested about 120,000 compounds, of which about 5,300 (4.4%) were called active. About 22% were inconclusive and are not listed. Only a selection was taken, and actives are over-represented in it overall. Values without a mark were called inactive. Calls come from the whole dose curve; as a rule, active = well fitted inhibition curve with a large enough effect; inconclusive = small, poorly fitted or top-dose-only effect; inactive = no such curve, though single readings can be large or run the other way.
assay: qHTS Primary assay for Inhibitors of Plasmodium falciparum Dd2 growth in vitro; note: nearly all actives have a fitted effect of over 65% in size;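 for activity, negative = inhibition: plate controls were DMSO vehicle for no effect and reference drug for full effect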; settings: P. falciparum Dd2 growth, SYBR Green, 72 h; series mostly up to 28.9 µM; activity, negative = inhibition: at the top concentration
How it was run: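 Infected erythrocytes (Dd2, 0.3% parasitemia, 2.5% hematocrit final) are added to compound in RPMI-1640/Albumax II medium, grown 72 h at 37C in low oxygen, then lysed with saponin/Triton-X containing SYBR Green and read by fluorescence.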
Potency is the fitted concentration of half-maximal effect.

SMILES	outcome	activity, negative = inhibition	Potency
CCN1c2cc(C(=O)Nc3ccc(F)c(C)c3)ccc2C(=O)N2CCCCC21 (centres undefined)	–	-9.86%	–
O=C(C[C@@H]1CCNC[C@@H]1Cc1cc(COc2ccccc2)on1)NCc1ccco1	inactive [at 44.1 µM]	–	–
CC(C)(Oc1nn(CCOc2ccccc2)c2ccccc12)C(=O)NCCCn1ccnc1	inactive	–	–
CC(C)Cc1ccc(CN2CCC3(CC2)Cc2ccccc2CNC3=O)cc1	–	–	11.2 µM (active)
Cc1nn2c(c1-c1ccccc1-c1ccccc1)N(C(=O)CN1CCOCC1)CCC2	inactive; activator; fitted 1.5849 uM [at 44.1 µM]	–	–
Cc1ccc([C@@H]2CN(Cc3ncc[nH]3)[C@@H]3C4CCN(CC4)[C@@H]32)cc1	–	-2.87%	–
Cc1c(C(=O)N2CCn3nc(C(O)CO)cc3C2)sc2ccccc12 (centres undefined)	–	-5.26%	–
CCCNC(=O)N1CC(Oc2ccc(-c3nc(C)no3)cc2)C1	–	40.8% [at 5.79 µM]	–
CC(C)(C)C(=O)N1CCC(c2nn(-c3ccc(F)cc3)c(=O)[nH]2)CC1	inactive [at 44.1 µM]	–	–
CN1CCCN(S(=O)(=O)c2cccs2)c2ccccc21	–	-16.5%	–
COCCN1C(=O)c2cccn2CC1CNS(=O)(=O)c1c(C)noc1C (centres undefined)	–	-0.664%	–
COc1ccc(C(=O)N2CCc3nc(C(C)C)nc(-c4ccc(Cl)cc4)c3CC2)cc1	–	–	11.2 µM (active)
CCc1ccccc1NC(=O)c1cnn(-c2ccc(F)cc2)c1C1CCNCC1	–	-14%	–
COC(=O)c1ccccc1NC(=O)c1cc(-c2ccccc2O)no1	–	–	4.47 µM (active)
COCCOCC(=O)N1CCC2(CC1)NCCc1c2[nH]c2ccccc12	–	-26.8%	–
COCCn1cc(CN2CCN(c3ccccc3F)CC2)ccc1=O	–	15.5%	–
CC1=C[C@@H](CNS(C)(=O)=O)[C@H](C(C)C)C[C@H]1Cc1nc2ccccc2[nH]1	–	-20.9% [at 44.1 µM]	–
Cc1ccccc1Nc1nn2c(=O)c3ccc(C(=O)NCCc4ccc(Cl)cc4)cc3nc2s1	–	–	3.16 µM (active)
COc1ccc([C@H]2C[C@@H](O)[C@@H](O)[C@@H]2NC(=O)c2ccccc2)cc1	–	-24.6% [at 44.1 µM]	–
O=C1NC(=NC2CCCC2)C2(CCCN(Cc3ccsc3)C2)N1c1cc(F)cc(F)c1 (centres undefined)	–	–	5.01 µM (active)
COc1cccc(-n2c(=O)c3c(C)c(C(=O)N(C)C)sc3n(CC(=O)NCCc3ccc(OC)c(OC)c3)c2=O)c1	–	-23.1%	–
CCc1cccc(NC(=O)N2CCC(c3noc(COc4ccc(F)cc4)n3)CC2)c1	–	-6.5%	–

SMILES	outcome	activity, negative = inhibition	Potency
O=c1cc(N2CCOCC2)cnn1Cc1cc(C(F)(F)F)ccc1F	–	-13.2%	–
Cc1ccc(CNC(=O)N2CCCOCCNC(=O)[C@@H]3CCC[C@@H]32)cc1	inactive	–	–
O=C1NCCOCCCN(C(=O)NCCc2ccccc2)[C@H]2CCC[C@@H]12	inactive	–	–
Cc1occc1C(=O)NC1CCc2nn(CC3CC3)c(=O)n2CC1 (centres undefined)	inactive	–	–
O=C(NCc1ccc(Cl)nc1)c1cnn2c1CN([S+](=O)([O-])c1cccc(C(F)(F)F)c1)CC2	–	70.5%	–
COc1ccc(C(=O)NC2CCN(c3cc(-c4cccs4)[nH]n3)C2)cc1F (centres undefined)	–	-11.2%	–
O=C1CC(c2ccccc2)N(C(=O)CNC(=O)C2CCC2)CCCCCN1 (centres undefined)	inactive	–	–
COC(=O)N1CCC2(CC1)C(=NC1CCCC1)NC(=O)N2c1cc(F)cc(F)c1	–	0.0213%	–
COCCOc1ccnc(-c2noc([C@@H]3CCCN3Cc3ccc(Cl)cc3)n2)c1	–	–	3.98 µM (active)
CN1C(=O)c2cccn2CC1C(=O)NC1CCN(Cc2ccccc2)CC1 (centres undefined)	–	-6.66%	–
CC(=O)N1CC2(CCN(C(=O)CCC(=O)O)CC2)Cc2ccccc21	–	-0.797%	–
N#Cc1ccc(C(=O)N[C@@H](Cc2ccccc2)C(=O)N2CCCOCCNC(=O)CC2)cc1	–	-20.6%	–
CCOc1ccc(CNC(=O)c2cccc(Nc3nc4ccccc4n4nnnc34)c2)cc1OC	–	–	11.2 µM (active)
O=C1NCc2ccccc2CC12CCN(Cc1cccc(Cl)c1)CC2	–	-22.5%	–
CC(=O)c1ccc(NC(=O)c2nc3nc(C)cc(C(F)F)n3n2)cc1	–	4.1%	–
CC(=O)N1CCc2nc(C3CC3)nc(-c3ccc(Cl)cc3)c2C1	–	-17.7% [at 44.1 µM]	–
CCc1cccc(NC(=O)CN2C(=O)NC(c3ccc(Cl)cc3)C3=C2COC3=O)c1 (centres undefined)	–	-19.7%	–
Cn1cc(CN2CCN(Cc3ccccc3)CC2)ccc1=O	–	13.6%	–
Cc1ccc(CN2C(=O)[C@@H]3C[C@@H](O)CN3C3(CN(Cc4ccncc4)C3)C2=O)o1	inactive	–	–
CC(C)C(=O)N1CCOc2ccc(CN3CCc4ccccc4C3)cc2C1	inactive	–	–
O=C1[C@H]2CN(Cc3ccccc3F)C[C@H]2C(=O)N1CCN1CCc2ccccc2C1	–	–	5.01 µM (active)
COC(=O)c1scc(-c2ccccc2)c1S(=O)(=O)Nc1ccccc1	–	13.8%	–

SMILES	outcome	activity, negative = inhibition	Potency
Cc1cccc(OCCSc2nc3ccc(NC(=O)COc4ccccc4C)cc3s2)c1	–	-19.9%	–
O=C(c1ccccc1F)N1CC(Oc2cccc(-c3nc(-c4ccccc4)no3)c2)C1	–	36.6% [at 5.79 µM]	–
COC[C@H]1CCCN1Cc1nc(C2(O)CCN(CC3CCCCC3)CC2)cs1	–	–	10 µM (active)
Cn1cc(CN2CCOC[C@H](Oc3ccc(S(C)(=O)=O)cc3)C2)c2ccccc21	–	–	10 µM (active)
CN(C)c1ccc(C(=O)N[C@H]2C[C@H]3C(=O)NC[C@@H](CCC(=O)N4CCCCC4)N3C2)cc1	–	-15.2%	–
O=C(c1cn2ccsc2n1)N1CCn2nc(C(O)c3ccccc3)cc2C1 (centres undefined)	–	-8.57%	–
Cc1cc(CN(C)C(=O)c2cc(COc3ccc(F)cc3F)on2)on1	–	-11%	–
COc1ccc(CCNC(=O)c2ccc(-n3c(C)cc4c3CCCC4)cc2)cc1OC	–	–	11.2 µM (active)
Cc1ccccc1CN1CCC(CNC(=O)c2cc3ccc4cccnc4c3[nH]2)CC1	–	–	10 µM (active)
COc1ccc(Nc2ccc3c(n2)CN(Cc2ccccc2C)C(=O)CO3)cn1	–	-2.87% [at 44.1 µM]	–
Cc1ccc2[nH]nc(C(=O)N3C[C@@H](C(=O)O)[C@H](c4ccc(F)cc4)C3)c2c1	inactive	–	–
COc1cccc(C(=O)N2C(C(=O)NC(C)C)COC23CCN(C(=O)c2cccc(F)c2)CC3)c1 (centres undefined)	–	–	inactive
Cc1ccccc1NC1CCn2c(nc(C)c2C(=O)Nc2ccc(F)cc2)C1 (centres undefined)	–	-18.3% [at 44.1 µM]	–
O=C(CCCc1ccccc1)N1CCCC(c2nc(C3CCOCC3)no2)C1 (centres undefined)	–	-17.4%	–
COc1ccccc1C(=O)NCCn1cc(SCc2ccccc2Cl)c2ccccc21	–	–	3.98 µM (active)
CC(=O)N[C@@H]1Cc2ccccc2[C@H]1n1ccnc1-c1cc2n(n1)CCNC2	–	-0.272%	–
Cc1ccc(NC(=O)N2CCC(OC3CCN(S(C)(=O)=O)CC3)CC2)cc1F	–	–	0.447 µM (active)
Cc1ccc(CNC(=O)CCc2c(C)nc3c(c(C)nn3-c3ccccc3)c2C)cc1	–	-16.4%	–
Cc1ccc(C2(O)CCN(C(=O)c3ccccc3-c3nn[nH]n3)CC2)nc1	–	-10.1%	–
Cc1cc2nc3n(c(=O)c2n1CC(=O)NCc1ccc(F)cc1)CCCCC3	inactive; activator; fitted 0.5012 uM	–	–

— PubChem BioAssay AID1347417 (National Center for Advancing Translational Sciences (NCATS), 2020)
